{
  "source": "PubChem BioAssay (NCI)",
  "note": "This is part of a sample that, as a whole, favours compounds with a hit. Of some 83,000 tested, about 20% had one in any assay.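 Cells were grown in 96-well plates and exposed to the test compound at a single concentration for 48 hours; results are reported as percent growth, with values below 10 considered active.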 The source made the active and inactive calls.",
  "data": [
    {"system": "HL-60(TB) leukemia", "experiment": "NCI-60 one-dose screen, 48 h (100 = growth as untreated, 0 = no growth, -100 = all killed)", "conditions": "10 µM unless noted", "values": [
      {"molecule": "O=C(Nc1ccc(-n2cc(-c3ccncc3)c(-c3ccc(Cl)c(O)c3)n2)cc1)c1cc(Cl)cc(Cl)c1", "growth": "8.45% (active)"},
      {"molecule": "O=S1(=O)N(Cc2ccccc2)[C@@H](Cc2ccccc2)C2O[C@H]2[C@H](Cc2ccccc2)N1Cc1ccccc1", "note": "(stereo not given in full)", "growth": "46% (inactive)"},
      {"molecule": "CNCc1cccc2c1OCCOCCOCCC(C)S(=O)(=O)c1ccc(cc1)-c1cnc(N)c(n1)C(=O)N2", "note": "(stereo not given)", "growth": "-34.8% (active)"},
      {"molecule": "C[C@@H]1C[C@H]2C(=O)O[C@@H](C)[C@H](NC(=O)[C@H](Cc3cc(F)cc(F)c3)NC(=O)Nc3ccc(Cl)cc3F)C(=O)N3C[C@H](O)C[C@H]3C(=O)N3CCN(C)C[C@H]3C(=O)N[C@@H](C)C(=O)N2C1", "growth": "30.1% (inactive)"},
      {"molecule": "Cc1ccc(S(=O)(=O)O)c(C)c1", "growth": "100% (inactive)"},
      {"molecule": "CCOC(=O)/C(=C/CC/C(C)=C/CC/C(C)=C/CCc1ccoc1)CC(=O)N1CCCCC1", "growth": "-35.2% (active)"},
      {"molecule": "O=C(CNC(=O)c1cccc2ccccc12)Nc1ccccc1Oc1ccc(O)cc1", "growth": "-13.9% [5 µM] (active)"},
      {"molecule": "C=C(C)[C@@H]1CC[C@]2(C)CC[C@]3(C)[C@H](CC[C@@H]4[C@@]5(C)CCCNC(C)(C)[C@@H]5CC[C@]43C)[C@@H]12", "growth": "35.7% (inactive)"},
      {"molecule": "CC(=O)N(Cc1ccccc1)c1nc2ccc(O)c(CN(C)C)c2s1", "growth": "105% (inactive)"},
      {"molecule": "C=C1CC[C@@H]2[C@](C)(COC(C)=O)[C@H](OC(C)=O)CC[C@@]2(C)[C@@H]1CC(Nc1ccc(S(=O)(=O)Nc2ccc(Cl)nn2)cc1)C1=CCOC1=O", "note": "(stereo not given in full)", "growth": "-17.5% (active)"},
      {"molecule": "O=C(Nc1ccc(Cl)cc1Cl)Nc1ccc(-c2cccnc2)cc1N1CCC(CO)CC1", "growth": "6.31% (active)"},
      {"molecule": "OC(c1cc2cc(Cl)c(Cl)cc2c2cc(C(F)(F)F)ccc12)C1CCCCN1", "note": "(stereo not given)", "growth": "-21% (active)"},
      {"molecule": "Cc1ccc([P+](Cc2ccccc2)(c2ccccc2)c2ccccc2)cc1", "growth": "-36.4% (active)"},
      {"molecule": "Nc1ccc(C2=NNC(=O)Cc3cc4c(cc32)OCCO4)cc1Cl", "growth": "7.27% (active)"},
      {"molecule": "CCOC(=O)c1c(-c2ccc(C)cc2)c(C#N)c(=O)n(-c2cccc(C(F)(F)F)c2)c1N", "growth": "102% (inactive)"},
      {"molecule": "COC(=O)[C@]12CC[C@@H](C)[C@H](C)[C@@H]1C1=CC[C@@H]3[C@@]4(C)C[C@@H](OC(=O)/C=C/c5ccccc5)[C@H](O)[C@@](C)(CO)[C@@H]4[C@H](O)C[C@@]3(C)[C@]1(C)CC2", "growth": "-20.6% (active)"},
      {"molecule": "CCCCCc1c(C)[nH]c(/C=C2\\N=C(c3ccc[nH]3)C=C2CC)c1C", "growth": "-62% (active)"},
      {"molecule": "CC(=O)OC1Oc2ccccc2-c2oc(=O)c(-c3ccc(F)cc3)cc21", "note": "(stereo not given)", "growth": "97.3% (inactive)"},
      {"molecule": "O=C(Nc1ncc(Cc2cccc(C(F)(F)F)c2)s1)c1ccc2c(c1)OCCO2", "growth": "-46.6% (active)"},
      {"molecule": "O=C(Nc1ccccc1)c1cc2ccccc2s1", "growth": "61.6% (inactive)"},
      {"molecule": "COc1ccc(/C=N/NC(=O)c2cnn3c2NC(c2ccccc2)C3)cc1OC1CCCC1", "note": "(stereo not given)", "growth": "101% (inactive)"},
      {"molecule": "CCO/C=N/S(=O)(=O)c1cc2c(cc1Cl)NC=NS2(=O)=O", "growth": "112% (inactive)"},
      {"molecule": "COc1ccc2c(c1)C(=O)/C(=C/c1cccnc1)CC2", "growth": "99.5% (inactive)"},
      {"molecule": "COc1ccc2c(c1)C/C(=C\\c1cc(-c3ccc4c(c3)OCO4)n[nH]1)C2=O", "growth": "88.3% (inactive)"},
      {"molecule": "N#C/C(=C\\c1cc(O)c(O)c(O)c1)C(N)=O", "growth": "69.5% (inactive)"},
      {"molecule": "COc1ccc(/C(C)=C(\\c2ccc(Cl)cc2)c2ccc(OCCN3CCCCCC3)cc2)cc1F", "growth": "-15.4% (active)"},
      {"molecule": "CC(C)=CCC[C@@H](C)[C@H]1CC[C@@]2(C)C3=C(CC[C@]12C)[C@@]1(C)CC[C@H](O)C(C)(C)[C@@H]1CC3", "growth": "105% (inactive)"},
      {"molecule": "Cc1nc2c(c(N3CCCc4ccccc43)n1)CCC2", "growth": "-42.3% (active)"},
      {"molecule": "Cn1c2c(Cl)c(Cl)ccc2c2c(C#N)c[nH]c(=O)c21", "growth": "107% (inactive)"},
      {"molecule": "COc1ccc(-c2nc3sccn3c2-c2cc(-c3cc(OC)c(OC)c(OC)c3)on2)cc1", "growth": "23.5% (inactive)"},
      {"molecule": "Nc1nc(-c2cccc3ccccc23)cc2ccccc12", "growth": "-48.5% (active)"},
      {"molecule": "O=C1ON=[N+](c2ccc(Cc3ccc([N+]4=NOC(=O)C4CN4CCOCC4)cc3)cc2)C1CN1CCOCC1", "note": "(stereo not given)", "growth": "86.4% (inactive)"},
      {"molecule": "CCCNC(=O)Oc1ccc(/C(=C(\\C)c2ccccc2)c2ccc(OCCCN(C)C)cc2)cc1", "growth": "65.3% (inactive)"},
      {"molecule": "Cc1ccc(C2=N[C@H]3CCC[C@@H]3N(c3ccccc3)C(C(Cl)Cl)=N2)cc1", "growth": "93.2% (inactive)"},
      {"molecule": "Cn1nc(-c2ccc(Cl)cc2)nc2c(=O)n(C)c(=O)nc1-2", "growth": "-43.2% (active)"},
      {"molecule": "Brc1ccc2[nH]cc(-c3cncn3CCc3ccccc3)c2c1", "growth": "39.3% (inactive)"},
      {"molecule": "O=c1[nH]c(=S)c2c(n1CCCO)CCC2", "growth": "95.6% (inactive)"},
      {"molecule": "Nc1ccc(CC(=O)O)c(N)c1", "growth": "102% (inactive)"},
      {"molecule": "CNS(=O)(=O)c1ccc(Cl)c(Cl)c1", "growth": "137% (inactive)"},
      {"molecule": "CN1CCN(C(=O)OCc2nc3c(N4CCOCC4)nc(-c4ccccc4)nc3n2C)CC1", "growth": "-32.5% (active)"}
    ]}
  ]
}
